Source: PubChem BioAssay (Tox21)
Results filed as inconclusive are left out. Activity calls are given as the source filed them. The call rests on the fitted dose curve; in most records, active means well fitted curve in the direction sought with a large enough effect in the repeat runs; inconclusive means weak or mixed curves; inactive means no such curve, though single readings can be large; an effect the other way counts as inactive or inconclusive.

What was measured:
[1] = molecular target: Cytochrome P450 2D6 (Homo sapiens) (UniProt P10635); assay: Cytochrome P450 Family 2 Subfamily D Member 6 (CYP2D6) small molecule antagonists: luciferase reporter qHTS assay (AID 1671196); further: nearly all actives have a fitted effect of over 50% in size; further: potency means the concentration at half of the fitted maximal effect
Sequence of Cytochrome P450 2D6 (Homo sapiens) (P10635 whole entry, looked up): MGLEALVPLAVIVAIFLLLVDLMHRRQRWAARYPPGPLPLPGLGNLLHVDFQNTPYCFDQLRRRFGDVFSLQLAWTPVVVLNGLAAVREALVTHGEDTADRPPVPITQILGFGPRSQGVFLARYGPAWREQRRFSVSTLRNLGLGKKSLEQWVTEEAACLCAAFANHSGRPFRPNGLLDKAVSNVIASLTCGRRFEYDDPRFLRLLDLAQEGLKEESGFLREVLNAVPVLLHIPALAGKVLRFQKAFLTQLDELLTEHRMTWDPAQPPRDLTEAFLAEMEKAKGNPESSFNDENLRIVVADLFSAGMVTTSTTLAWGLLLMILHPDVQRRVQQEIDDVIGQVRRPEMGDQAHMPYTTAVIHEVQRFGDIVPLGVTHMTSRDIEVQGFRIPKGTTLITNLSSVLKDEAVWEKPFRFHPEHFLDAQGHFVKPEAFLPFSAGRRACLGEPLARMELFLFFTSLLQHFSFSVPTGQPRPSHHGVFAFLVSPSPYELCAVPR
Outline: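 Test chemicals meet CYP2D6 plus proluciferin substrate (10 min, RT); NADPH regenerating solution then drives turnover for 1 h. Detection reagent halts the reaction; luminescence measured after 20 min.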

[2] = molecular target: Cytochrome P450 2C19 (Homo sapiens) (UniProt P33261); assay: Cytochrome P450 Family 2 Subfamily C Member 19 (CYP2C19) small molecule antagonists: luciferase reporter qHTS assay (AID 1671197); further: nearly all actives have a fitted effect of over 65% in size; further: potency means the concentration at half of the fitted maximal effect
Sequence of Cytochrome P450 2C19 (Homo sapiens) (P33261 whole entry, looked up): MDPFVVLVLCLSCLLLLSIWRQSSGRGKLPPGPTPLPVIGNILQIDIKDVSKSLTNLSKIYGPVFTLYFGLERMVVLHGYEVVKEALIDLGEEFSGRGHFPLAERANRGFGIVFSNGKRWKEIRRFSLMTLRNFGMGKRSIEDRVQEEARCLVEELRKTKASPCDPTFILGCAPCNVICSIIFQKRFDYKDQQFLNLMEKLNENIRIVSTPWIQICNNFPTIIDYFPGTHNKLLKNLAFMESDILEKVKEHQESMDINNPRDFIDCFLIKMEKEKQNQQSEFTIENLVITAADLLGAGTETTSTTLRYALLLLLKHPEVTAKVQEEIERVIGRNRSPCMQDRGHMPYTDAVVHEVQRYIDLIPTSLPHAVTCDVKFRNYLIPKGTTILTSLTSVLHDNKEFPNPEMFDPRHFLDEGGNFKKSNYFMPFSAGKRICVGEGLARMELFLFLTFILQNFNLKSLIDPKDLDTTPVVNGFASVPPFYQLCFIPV
Outline: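 P450-Glo CYP2C19 system: enzyme-substrate mix with compound 10 min at room temperature, then NADPH regeneration solution, 1 h at 37C. Proluciferin-to-luciferin conversion detected by luminescence after 20 min with detection reagent; ketoconazole as positive control.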

[3] = molecular target: Cytochrome P450 2C9 (Homo sapiens) (UniProt P11712); assay: Cytochrome P450 Family 2 Subfamily C Member 9 (CYP2C9) small molecule antagonists: luciferase reporter qHTS assay (AID 1671198); further: nearly all actives have a fitted effect of over 50% in size; further: potency means the concentration at half of the fitted maximal effect
Sequence of Cytochrome P450 2C9 (Homo sapiens) (P11712 whole entry, looked up): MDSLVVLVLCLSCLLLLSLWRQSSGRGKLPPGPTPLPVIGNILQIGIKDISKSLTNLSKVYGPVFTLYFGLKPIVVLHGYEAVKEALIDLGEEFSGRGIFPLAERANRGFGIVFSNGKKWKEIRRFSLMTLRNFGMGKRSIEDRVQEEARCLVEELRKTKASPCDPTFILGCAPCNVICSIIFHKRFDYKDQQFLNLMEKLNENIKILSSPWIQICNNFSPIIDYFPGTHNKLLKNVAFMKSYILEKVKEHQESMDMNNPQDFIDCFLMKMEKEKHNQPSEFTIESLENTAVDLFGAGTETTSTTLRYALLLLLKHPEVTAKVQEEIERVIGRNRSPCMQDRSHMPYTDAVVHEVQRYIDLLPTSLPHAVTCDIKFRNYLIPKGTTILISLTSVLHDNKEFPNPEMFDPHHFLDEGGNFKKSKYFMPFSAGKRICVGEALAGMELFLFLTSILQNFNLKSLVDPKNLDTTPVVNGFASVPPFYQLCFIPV
Outline: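 Enzyme-substrate mix preincubated with compound 10 min at room temperature; reaction started with NADPH regeneration solution, 1 h 37C. Luminescent luciferin product read after 20 min detection reagent.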

[4] = molecular target: Cytochrome P450 1A2 (Homo sapiens) (UniProt P05177); assay: Cytochrome P450 Family 1 Subfamily A Member 2 (CYP1A2) small molecule antagonists: luciferase reporter qHTS assay (AID 1671199); further: nearly all actives have a fitted effect of over 50% in size; further: potency means the concentration at half of the fitted maximal effect
Sequence of Cytochrome P450 1A2 (Homo sapiens) (P05177 whole entry, looked up): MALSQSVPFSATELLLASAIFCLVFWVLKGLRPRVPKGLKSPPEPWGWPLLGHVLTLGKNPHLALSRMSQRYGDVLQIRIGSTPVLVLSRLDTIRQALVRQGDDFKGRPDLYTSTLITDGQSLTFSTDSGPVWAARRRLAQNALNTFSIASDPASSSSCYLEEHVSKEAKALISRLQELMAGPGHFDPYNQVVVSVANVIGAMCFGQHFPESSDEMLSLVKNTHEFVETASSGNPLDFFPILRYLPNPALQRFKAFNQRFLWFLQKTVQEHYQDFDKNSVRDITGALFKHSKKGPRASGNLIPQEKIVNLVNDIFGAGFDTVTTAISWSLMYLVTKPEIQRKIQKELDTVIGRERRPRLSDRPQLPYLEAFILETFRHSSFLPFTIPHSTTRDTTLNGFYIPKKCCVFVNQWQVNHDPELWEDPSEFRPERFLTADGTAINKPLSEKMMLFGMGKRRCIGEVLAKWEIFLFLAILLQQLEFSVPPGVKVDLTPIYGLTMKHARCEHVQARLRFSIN
Outline: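 Steps: enzyme-substrate mix dispensed; test compounds and furafylline control pinned in; 10 min room temperature; NADPH regeneration solution added, 1 h; reaction stopped with luciferin detection reagent; luminescence read after 20 min.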

[5] = molecular target: Cytochrome P450 3A4 (Homo sapiens) (UniProt P08684); assay: Cytochrome P450 Family 3 Subfamily A Member 4 (CYP3A4) small molecule antagonists: luciferase reporter qHTS assay (AID 1671201); further: series mostly up to about 120 µM; nearly all actives have a fitted effect of over 50% in size
Sequence of Cytochrome P450 3A4 (Homo sapiens) (P08684 whole entry, looked up): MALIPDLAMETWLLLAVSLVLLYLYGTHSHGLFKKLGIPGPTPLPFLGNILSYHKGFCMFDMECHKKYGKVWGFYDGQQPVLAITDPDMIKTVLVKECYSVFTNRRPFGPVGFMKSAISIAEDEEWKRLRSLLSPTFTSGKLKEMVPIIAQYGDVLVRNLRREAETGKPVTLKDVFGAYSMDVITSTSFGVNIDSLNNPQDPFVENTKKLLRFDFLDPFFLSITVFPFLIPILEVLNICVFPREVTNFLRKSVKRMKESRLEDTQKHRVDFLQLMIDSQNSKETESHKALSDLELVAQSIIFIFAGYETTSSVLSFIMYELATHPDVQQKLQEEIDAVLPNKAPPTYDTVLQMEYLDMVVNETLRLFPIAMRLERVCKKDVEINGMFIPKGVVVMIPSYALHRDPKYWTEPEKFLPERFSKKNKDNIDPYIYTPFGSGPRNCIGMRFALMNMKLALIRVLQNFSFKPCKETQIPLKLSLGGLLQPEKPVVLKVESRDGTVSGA
Outline: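 Proluciferin-to-luciferin conversion by CYP3A4, NADPH-regenerated, 1 h RT; luminescence read as RLU. Ketoconazole as control.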

[6] = molecular target: Voltage-gated inwardly rectifying potassium channel KCNH2 (Homo sapiens) (UniProt Q12809); assay: Human Ether-a-go-go-Related Gene (hERG) channel small molecule antagonists: fluorescence cell-based qHTS assay (AID 1671200)
Sequence of Voltage-gated inwardly rectifying potassium channel KCNH2 (Homo sapiens) (Q12809 whole entry, looked up): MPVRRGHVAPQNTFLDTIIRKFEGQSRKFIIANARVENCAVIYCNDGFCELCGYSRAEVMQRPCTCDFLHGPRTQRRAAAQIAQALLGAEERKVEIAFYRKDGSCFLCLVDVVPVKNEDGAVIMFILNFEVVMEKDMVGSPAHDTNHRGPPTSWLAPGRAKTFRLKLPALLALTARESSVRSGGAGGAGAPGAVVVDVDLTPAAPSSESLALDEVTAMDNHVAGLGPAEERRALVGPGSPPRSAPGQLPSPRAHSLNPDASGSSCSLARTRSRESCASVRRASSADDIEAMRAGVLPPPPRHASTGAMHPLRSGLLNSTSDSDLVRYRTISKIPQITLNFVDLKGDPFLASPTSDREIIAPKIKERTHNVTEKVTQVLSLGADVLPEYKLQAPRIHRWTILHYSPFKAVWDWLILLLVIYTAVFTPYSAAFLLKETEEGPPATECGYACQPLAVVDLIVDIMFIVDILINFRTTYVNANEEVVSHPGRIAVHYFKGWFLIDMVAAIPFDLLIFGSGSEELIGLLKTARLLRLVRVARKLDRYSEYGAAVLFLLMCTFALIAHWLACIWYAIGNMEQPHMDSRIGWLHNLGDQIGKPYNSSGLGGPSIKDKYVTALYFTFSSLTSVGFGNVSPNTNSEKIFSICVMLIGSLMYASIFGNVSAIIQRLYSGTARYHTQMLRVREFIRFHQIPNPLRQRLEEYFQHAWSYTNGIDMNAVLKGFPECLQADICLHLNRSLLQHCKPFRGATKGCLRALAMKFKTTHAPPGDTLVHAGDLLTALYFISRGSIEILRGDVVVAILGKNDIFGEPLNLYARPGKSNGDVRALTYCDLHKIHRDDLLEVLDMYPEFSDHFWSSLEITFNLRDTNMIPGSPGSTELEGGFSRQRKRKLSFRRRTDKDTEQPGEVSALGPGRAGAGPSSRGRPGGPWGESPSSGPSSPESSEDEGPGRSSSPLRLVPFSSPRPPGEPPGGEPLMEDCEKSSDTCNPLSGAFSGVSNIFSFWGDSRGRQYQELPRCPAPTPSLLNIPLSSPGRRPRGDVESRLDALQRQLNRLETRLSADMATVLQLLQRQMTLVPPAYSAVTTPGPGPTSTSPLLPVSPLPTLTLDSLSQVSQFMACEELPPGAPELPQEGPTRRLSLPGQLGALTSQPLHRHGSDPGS
Outline: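 Kinetic two-minute fluorescence traces, sampled at 1 s, were collected following thallium stimulus of U2OS cells (1000 per well) that had been cultured overnight at 37 C and loaded with FluxOR II.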

Measured: Potency

NC(=O)c1cn(Cc2c(F)cccc2F)nn1
not listed: [6]
inactive: all other assays above

CCOc1ccc(C(=O)OCCN(CC)CC)cc1
inactive: [2] | [3] | [5]
active: [1] 1.55 µM | [4] 27.5 µM

N=C(N)c1ccc2cc(OC(=O)c3ccc(N=C(N)N)cc3)ccc2c1
not listed: [6]
inactive: all other assays above

O=C1NC(=O)[C@@]2(CCOc3ccc(F)cc32)N1
not listed: [6]
inactive: all other assays above

CCCN(CCC)CCc1cccc2c1CC(=O)N2
active: [1] 0.977 µM
not listed: [6]
inactive: all other assays above

CCC(C)C1CCCCC1=O (configuration not stated)
inactive: all assays above

CC(=O)N(CC(O)CO)c1c(I)c(C(=O)NCCO)c(I)c(C(=O)NCC(O)CO)c1I (configuration not stated)
inactive: all assays above

CCCCCCCCCCCC
inactive: all assays above

C=C(C)CS(=O)(=O)O
active: [4] 35.6 µM
not listed: [6]
inactive: all other assays above

Cc1ccc(Cl)cc1Cl
not listed: [4]
inactive: all other assays above

CC(C)c1cc2c(cc1S(=O)(=O)O)[C@@]1(C)CCC[C@@](C)(C(=O)O)[C@@H]1CC2
not listed: [4]
inactive: all other assays above

CC(C)(O)C(=O)c1ccccc1
active: [2] 39.9 µM
not listed: [4]
inactive: all other assays above

CN1C(=O)N(C)C(O)C1O (configuration not stated)
not listed: [4]
inactive: all other assays above

CCC=O
inactive: [1] | [2] | [3] | [5]

CCO[Si](CCC1CCC2OC2C1)(OCC)OCC (configuration not stated)
not listed: [4]
inactive: all other assays above

COC(=O)[C@@H](N)Cc1ccc(O)c(O)c1
inactive: [1] | [2] | [3] | [5]

CC(C)=CCCC(C)CC(=O)O (configuration not stated)
active: [2] 35.6 µM | [3] 63.3 µM
inactive: [1] | [6] | [5]

COc1ccccc1OCC(O)CN1CCN(CC(=O)Nc2c(C)cccc2C)CC1 (configuration not stated)
active: [1] 13.8 µM
inactive: [2] | [4]

O=C1CC2CC1C1CCCC21 (configuration not stated)
not listed: [4]
inactive: all other assays above

COC(=O)CCSCCC(=O)OC
not listed: [4]
inactive: all other assays above

O=C(O)CCCl
not listed: [4]
inactive: all other assays above

CC1=CC(C)C(C=O)CC1 (configuration not stated)
not listed: [6]
inactive: all other assays above

CC(C[N+](C)(C)C)OC(N)=O (configuration not stated)
not listed: [4]
inactive: all other assays above

COC(=O)c1cc(C(=O)OC)cc(S(=O)(=O)O)c1
inactive: [1] | [2] | [3] | [5]

CC(=O)CC(C)C
inactive: [1] | [2] | [3] | [5]

CCn1ccnc1CC1COc2ccccc2O1 (configuration not stated)
inactive: [3] | [6] | [5]
active: [1] 0.776 µM | [2] 4.9 µM

CCCCCCCCCCCCN(CCCCCCCCCCCC)CCCCCCCCCCCC
not listed: [4]
inactive: all other assays above
